Bioassay records deposited in PubChem by National Center for Advancing Translational Sciences (NCATS).
VACV mCherry inh = qHTS for Stage-Specific Inhibitors of Vaccinia Orthopoxvirus: mCherry Reporter Primary qHTS | AID 720579, 2013 | Vaccinia virus mCherry reporter infection, fluorescence | actives 0.63% (n = 310,000) | Potency, µM (series often up to 36.5 µM), for the others: at the top dose activity change, negative = inhibition, most hits filed as inhibitors; calls by dose curve; tested in A549 cells; also: potency is read from the fitted curve at half-maximal effect; nearly all actives have a fitted effect of over 35% in size
LASV entry inh = qHTS for Inhibitors of binding or entry into cells for Lassa Virus; Potency, µM (series often up to 37.9 µM), without a hit: top-dose activity change, negative = inhibition, hits mostly inhibitors; actives 1.2% (n = 300,000); Lassa virus pseudotype entry inhibition, cell reporter; calls by dose curve; tested in HEK293 cells; also: potency is read from the fitted curve at half-maximal effect; nearly all actives have a fitted effect of over 50% in size
MARV entry inh = qHTS for inhibitors of binding or entry into cells for Marburg Virus; Marburg virus pseudotyped entry inhibition, cell reporter; Potency, µM (top dose mostly 37.8 µM), for the others: at the highest dose activity change, negative = inhibition, usual class: inhibitors; actives 1.8% (n = 300,000); calls by dose curve; tested in HEK293 cells; also: potency is read from the fitted curve at half-maximal effect
HCMV inh = qHTS Assay for inhibitors of the human cytomegalovirus (HCMV). HFF cells, HCMV-luciferase reporter, 72 h; hits give low values. activity change, negative = inhibition, % at 57.5 µM. actives 4.5% (n = 410,000). AID 1259415, 2018; in the data active = activity change below about -60%; inconclusive = no clear call, values can overlap the other calls; inactive = above about -39%
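Luciferase read-out from HCMV-luciferase-infected HFFs (MOI 1 PFU/cell) 72 h post infection at 37C; compounds added after 16 h cell attachment; activity normalized between buffer-only basal and Salinomycin (10uM) inhibitor controls.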
FMDV antiviral = High Throughput Screening for Foot and Mouth Disease Virus Antivirals | FMDV antiviral cell-based qHTS | actives 1.2% (n = 410,000) | Potency, µM (doses to about 57.9 µM), for the others: at the top dose activity change, negative = inhibition, most hits filed as inhibitors; calls by dose curve; tested in HEK293T cells; also: read-out not given here; potency is read from the fitted curve at half-maximal effect; nearly all actives have a fitted effect of over 45% in size
Vaccinia Venus = qHTS for Stage-Specific Inhibitors of Vaccinia Orthopoxvirus: Venus Reporter Primary qHTS. Vaccinia virus Venus reporter expression, fluorescence. Potency, µM (series often up to 36.5 µM), for inactives: top-dose activity change, negative = inhibition, actives largely listed as inhibitors. actives 0.46% (n = 330,000); calls by dose curve; tested in A549 cells; also: potency is read from the fitted curve at half-maximal effect; nearly all actives have a fitted effect of over 30% in size
* = called active by the depositor; i = inactive; u = inconclusive; x = no result shown; [ ] = another dose, or the depositor's remark. The list is not random: actives were taken first. Their share in the collection is about 6.5%. % is scaled to controls: 0 for no effect and ±100 for the full control effect.

SMILES	VACV mCherry inh	LASV entry inh	MARV entry inh	HCMV inh	FMDV antiviral	Vaccinia Venus
Cc1oc(-c2ccccc2NC(=O)C2CCCO2)nc1CNC(=O)c1[nH]c2c(C)ccc(C)c2c1C (centres undefined)	-9%	x	x	x	-14%	-14%
CN(C)CCCNC(=O)[C@@H]1[C@@H](CO)[C@@H]2Cn3c(cccc3=O)[C@H]1N2C(=O)Nc1cc(F)ccc1F	x	x	x	1	x	x
On1onc2c3cc(-c4ccccc4)nc3ccc21	3.2µM*	u	u	-108*	24%	u
COc1ccccc1C(=O)Nc1nnc(SCC(=O)NC2CCCC2)s1	i	u	11µM*	x	0%	-17%
Cc1ccc(-c2csc3nc[nH]c(=S)c23)cc1	-10%	-2%	-29%	u	-28%	-27%
CC(NCCC(c1ccccc1)c1ccccc1)c1ccccc1 (centres undefined)	u	23µM*	u	-40	13%	u
CC1(C)C(=O)Nc2ccccc2N1C(=O)CSc1nc(-c2ccccc2)cs1	-11%	6%	u	-63*	16µM*	-8%
CNC(=O)[C@@H]1C[C@H](Sc2nc3ccccc3[nH]2)CN1Cc1cccc(C(F)(F)F)c1	-9%	x	x	x	-9%	-6%
COCCn1c(C)cc(C(=O)COC(=O)c2c(C)nn(Cc3ccccc3)c2C)c1C	u	7.1µM*	u	-14	-3%	-21%
COC(=O)c1cc(NC(=O)CN(c2ccccc2)S(=O)(=O)N(C)C)ccc1Cl	-9%	-13%[46.1 µM]	u	7	0%	-1%
Clc1cccc(CSc2nncn3c2cc2sccc23)c1	-15%	-2%[46.1 µM]	x	u	1%	-7%
CN(C(=O)CCN1C(=O)/C(=C/c2ccc(F)cc2)SC1=S)C1CCS(=O)(=O)C1 (centres undefined)	u	x	x	14	-20%	11µM*
Cc1ccc(-c2nc(NC(=O)c3cc(C(C)(C)C)nn3C)sc2C)cc1Cl	-16%	u	u	-61*	u	-11%
O=[N+]([O-])c1cccc(NC(=S)N2CCN(c3ccccn3)CC2)c1	-18%	u	u	-65*	-3%	-10%
CCCCNc1c(-c2ccc(OC)c(SC(C)CC)c2)nc2cnccn12 (centres undefined)	u	x	x	-20	u	-18%
COc1ccc(C#Cc2c[nH]c(=O)c3cncnc23)cc1OC	-12%	x	x	x	x	-27%
COc1cccc(Cn2c(NCc3cccnc3)nc3c2c(=O)n(C)c(=O)n3C)c1	4.5µM*	u	u	-26	u	u
CCOC(=O)c1ccc2c(c1)n(CC)c(/C=C/N(C)c1ccccc1)[n+]2CC	-12%	u	u	-100*	u	-15%
C=CCNc1nc(S(=O)Cc2ccc(C)cc2)nc2c1CCCC2 (centres undefined)	x	x	x	-98*	-23%	x
CCCCn1c(O)c(C(CC)=Nc2ccc3c(c2)CCC3)c(=O)[nH]c1=O	x	1.3µM*	-14%	-25	-8%	x
COC(=O)c1ccc(C(=O)N2CCc3c(C(=O)NC(C)c4ccco4)c(OC)cc(=O)n3CC2)cc1 (centres undefined)	-12%	x	x	x	18%	0%
COc1ccc(NC(=O)c2ccccc2)cc1NS(=O)(=O)c1ccc(F)cc1	-17%	-3%	-7%	-21	1%	-5%
Cn1cc(CN2CCC(C(=O)NC(c3ccc(-c4ccccc4)cc3)c3cnccn3)CC2)c2ccccc21 (centres undefined)	u	x	x	-11	0%	11µM*
O=C(Nc1ccccc1N1CCOCC1)c1ccccc1[N+](=O)[O-]	x	15%	4%	-8	-11%	x
CC1=CC(=O)OC1Cc1ccc2ccccc2n1 (centres undefined)	x	x	x	x	24%	x
SMILES	VACV mCherry inh	LASV entry inh	MARV entry inh	HCMV inh	FMDV antiviral	Vaccinia Venus
Nc1ccc(Cc2ccc([N+](=O)[O-])cc2)cc1	-22%	11%[46.1 µM]	-2%[46.1 µM]	-64*	-18%	-13%
CCOc1cc(C(=O)Nc2ccc3c4c(cccc24)C(=O)N3CC)cc(OCC)c1OCC	x	-3%	18µM*	100	u	x
COc1ccc(-c2csc(NC(=O)COC(=O)Cc3ccccc3)n2)cc1OC	x	4%	-1%	x	x	x
COc1ccc(-c2ccc3c(c2)S(=O)(=O)c2cccc(C(=O)NCc4ccccc4Cl)c2C3=O)cc1OC	i	x	x	-1	5%	-1%
COc1cccc(/C=N/NC(=O)c2ccc3nc[nH]c3c2)c1O	u	x	x	0	9%	-3%
CC(C)Cn1c(N)c(C(=O)COC(=O)CC23CC4CC(CC(C4)C2)C3)c(=O)n(C)c1=O	x	1.8µM*	8.9µM*	-67*	13µM*	u
